# Assay outcomes from PubChem.
# Sa ugtP lethal = compounds lethal to S. aureus RN4220 ugtP deletion mutant; OD600 growth, 16 h; growth inhibition, % (concentration not given with the values); hit rate 0.54% among 330,000; AID 1259309; in the data active = growth inhibition above about 68%;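 also: plate controls were untreated wells for no effect and antibiotic for full effect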
# TcdB GH inh = TcdB glycohydrolase inhibition. AID 652162. TcdB glycohydrolase enzymatic assay, plate reader. P18177. inhibition, % at 9.99 µM. hit rate 0.24% among 350,000; in the data active = inhibition above about 10%
# Vc quorum ag = quorum light induction in luxS cqsA deficient V. cholerae | V. cholerae BH1578 lux reporter, luminescence, 6 h | activation, % at 18.7 µM | hit rate 0.16% among 350,000 | AID 588436; in the data active = activation mostly above about 9.7%, no sharp cut-off
# RN4220 kill = kills Staphylococcus aureus RN4220; S. aureus RN4220 growth, OD600, 16 h; inhibition, % (no concentration beside the values); hit rate 0.33% among 330,000; AID 1259311; in the data active = inhibition above about 85%;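 also: plate controls were untreated cells for no effect and reference antibiotic for full effect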
# * hit, by the source's call; i = inactive; · = no result given; + = active, no number. Sampled rows, rich in hits. Any-hit rate of the full collection: about 0.67%.
SMILES,Sa ugtP lethal,TcdB GH inh,Vc quorum ag,RN4220 kill
NC(=S)NN=Cc1ccccc1[N+](=O)[O-],3,·,·,3
CCCNC(=O)N1CC[C@@H]2[C@H]1c1cc(-c3ccccc3)ccc1N(C)[C@H]2CO,·,12*,·,·
CCC(=NNC(=O)c1ccccc1O)c1c(C)[nH]n(-c2ccccc2)c1=O,98*,·,·,93*
O=[N+]([O-])c1c(NCCCO)cc(Sc2nc3ccccc3s2)c2nonc12,101*,1,-1,87*
COc1cc(Br)c(/C=C/c2ccc3cccc(O)c3n2)cc1OC,4,0,-1,0
CCc1cc(-c2n[nH]c(C)c2Oc2ccc(C(C)C)cc2)c(O)cc1O,99*,·,i,86*
CO[C@@H]1CN(C)C(=O)c2cc(NC(=O)NC(C)C)ccc2OC[C@H](C)N(S(C)(=O)=O)C[C@H]1C,·,-2,·,·
CN(C)CCCNc1cc(C(C)(C)C)nc2c(-c3ccc(Cl)cc3)cnn12,100*,5,-1,101*
CC1(C)CC(=O)CC(=NNC(=O)COc2ccc3ccccc3c2Br)C1,14,·,·,1
CCOc1cc(/C=N/O)ccc1OCc1ccc(C)cc1,·,11*,-2,·
O=C(C(=CO)N=Nc1ccccc1Cl)c1ccccc1,7,·,·,12
O=C(Nc1cc(C(F)(F)F)ccc1N1CCOCC1)c1n[nH]c(=O)c2ccccc12,98*,·,-1,100*
O=C(CSc1ccccn1)Nc1nonc1[N+](=O)[O-],86*,0,0,40
C[C@H](NC(=O)c1ccc(Cl)c(S(=O)(=O)N2CCOCC2)c1)c1nc2ccccc2[nH]1,5,0,i,4
CC(C)c1ccc(NC(=O)C(c2ccc3c(c2)OCO3)N2CCCCC2)cc1 (stereo not given),10,2,·,-1
CCC(CC)C(=O)Oc1c(Sc2ccccc2[N+](=O)[O-])c(C)nn1C(C)(C)C,96*,·,-1,-7
CCCNC(=O)N1CC[C@@H]2[C@@H](CO)N(C)c3ccc(-c4ccc(F)cc4)cc3[C@@H]21,·,12*,·,·
CC1(C)c2[nH]c3ccccc3c2CC2C(=O)N(Cc3ccccc3)C(=O)N21 (stereo not given),-2,·,·,-5
Cc1cccc2nc(-c3ccccc3)nc(NC(CO)c3ccccc3)c12 (stereo not given),-26,·,·,-5
CCCn1nnnc1NCc1ccccc1OCC,·,1,0,·
CCCNC(=O)N1CC[C@@H]2[C@H]1c1cc(-c3ccc(OC)cc3)ccc1N(C)[C@H]2CO,·,4,·,·
COC(=O)c1c(-c2ccc(OC)cc2)sc2ccc(OC)cc12,91*,2,7,0
Cc1ccc(C)c(N2CCN(S(=O)(=O)c3ccc4c(c3)NC(=O)CC(=O)N4)CC2)c1,90*,-1,1,23
CC1CC[C@@]2(O1)OC(CCO)CC(O)C2O (stereo not given in full),4,·,·,9
Cc1cc(N2C(=O)C(O)=C(C(=O)c3cc4ccccc4o3)C2c2cccc(Br)c2)no1 (stereo not given),100*,1,-1,100*
SMILES,Sa ugtP lethal,TcdB GH inh,Vc quorum ag,RN4220 kill
O=C(Nc1cccnc1)Nc1cc(Cl)cc(Cl)c1,99*,0,-3,100*
CCOC(=O)N1C2=NC(C(=O)OC)=C(C(=O)OC)C3N(C)c4ccc(OC)cc4[C@]23CC1C(=O)OC (stereo not given in full),0,·,·,9
CC[n+]1ccccc1/C=C1\Sc2ccc(C)cc2N1C,100*,2,i,27
COc1cc2c(cc1O)CC1NCCc3cc4c(c-2c31)OCO4 (stereo not given),14,·,·,5
O/N=C/c1cc(Br)ccc1OCc1cccc(F)c1,·,·,i,·
COC(=O)C1=C(c2cccc(OC)c2OC)CC2CCC1N2C(=O)NCc1ccc(C(F)(F)F)cc1 (stereo not given),1,·,·,5
CCC(=O)N1CC[C@@H]2[C@H]1c1cc(-c3ccccc3)ccc1N(C)[C@@H]2CO,·,1,·,·
CC(=O)c1ccc(N2CCN(C(=O)c3cccc(Oc4ccccc4)c3)CC2)cc1,87*,1,i,-7
O=C(CSc1nc2ccccc2[nH]1)NN=C/C=C/c1ccccc1[N+](=O)[O-],97*,·,·,98*
COC(=O)c1sc2nc(SCc3ccccc3C)n(N)c(=O)c2c1C,-2,16*,0,4
O=Nc1c(O)n(Cc2ccc(Cl)cc2)c2ccccc12,-15,·,226*,6
CC1=Nc2ccccc2/C1=C/c1sc(=N)n(-c2nccs2)c1O,98*,1,·,97*
COc1ccc(N2CCN(C(CNC(=O)c3ccc4c(c3)OCO4)c3cccnc3)CC2)cc1 (stereo not given),7,·,+,15
CC(C)OC(=O)c1cc(NC(=S)Nc2ccc([N+](=O)[O-])cc2)cc(C(=O)OC(C)C)c1,100*,·,0,100*
CCOC(=O)c1ccccc1NC(=O)C1=COCCO1,2,3,i,6
CC(C)CC(NC(=O)c1[nH]cnc1C(=O)NC(C)c1ccccc1)C(=O)OC(C)(C)C (stereo not given),6,·,·,6
O=C(C[C@@H]1C[C@H]2c3cc(NC(=O)c4ccc5c(c4)OCO5)ccc3O[C@H]2[C@@H](CO)O1)NCc1cc(F)ccc1F,·,0,·,·
COc1cc(/C=C2\SC(=S)N(NS(=O)(=O)c3ccc(C)cc3)C2=O)ccc1O,71,0,1,86*
CCc1sc(N(C(=O)Cc2ccccc2)c2ccccc2F)nc1-c1ccc(C)cc1,85*,-1,0,-11
S=c1nc(-c2cccc(Cl)c2)[nH][nH]1,-2,14*,0,2
COc1ccccc1NS(=O)(=O)c1ccc(C(=O)NCC(c2ccco2)N2CCCCC2)cc1 (stereo not given),1,1,-13,1
COc1cc2ccccc2cc1C(=O)N/N=C/c1cccs1,·,13*,-6,·
COCC(=O)N1CC[C@@H]2[C@H]1c1cc(-c3cccc(OC)c3)ccc1N(C)[C@H]2CO,·,13*,·,·
COc1ccc(C2=NS(=O)(=O)N(C)C(C(=O)NCc3ccc4c(c3)OCO4)=C2)cc1,-8,100*,0,5
S=c1[nH]nc2ccccn12,-6,26*,-1,0
SMILES,Sa ugtP lethal,TcdB GH inh,Vc quorum ag,RN4220 kill
CCNC(=S)NN=C(C)c1ccc2c(c1)OCCO2,4,·,·,9
CCOC(=O)C1C2COc3ccc(Br)cc3C2N2C(=O)CN(Cc3ccco3)C(=O)[C@@]12C (stereo not given in full),-17,·,·,4
COC(=O)C(CC(C)C)NCc1cccc(CNC(CC(C)C)C(=O)OC)c1 (stereo not given),-1,·,·,1
Cc1sc2ncn(CC(=O)NCCCC(=O)N3CCC(C(N)=O)CC3)c(=O)c2c1C,5,1,0,1
CNC(=S)NN=Cc1c(C)nn(-c2cccc(Cl)c2)c1Cl,5,·,·,5
CCCCCCCCCOC(=O)C1N2C(=O)[C@@H](NC(=O)COc3ccccc3)[C@H]2SC1(C)C (stereo not given in full),·,2,-1,·
Cc1cc(C)nc(SCC(=O)c2ccc(C)c(C)c2)n1,4,-1,-1,11
Cc1ccc(CN=C2Nc3ccccc3CS2)cc1,82*,·,0,41
Cc1nn(Cc2ccc(Cl)cc2Cl)c(Cl)c1C=CC(=O)OCC(=O)NCC(F)(F)F,1,·,·,5
Cc1ccc(OC/C(O)=C(\C#N)c2nc3ccccc3s2)cc1,84*,-6,0,78
CC(=O)N1CCN(c2cc3c(cc2F)c(=O)c(C(=O)O)cn3C2CC2)CC1,99*,1,i,98*
